# High-throughput results: PubChem, National Center for Advancing Translational Sciences (NCATS)
# In the library only some 6.1% were active in any assay of this set; here they are far more common.
# D1 antagonist: Antagonist of Human D 1 Dopamine Receptor: qHTS. D(1A) dopamine receptor (Homo sapiens), P21728. HEK293 TREx D1 cells, calcium flux, dopamine EC80; stronger effect = lower value. activity change, negative = inhibition, % at 10 µM. actives 3.2% (n = 360,000); in the data active = activity change below about -30%; also: % is scaled to controls: 0 for no effect and ±100 for the full control effect
#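 Antagonism measured as reduced calcium response to an EC80 dopamine addition following 180 s compound pre-read; cells were inducible HEK293 Trex D1 plated overnight at 30 C, read kinetically at 1 cycle/sec.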
# ERG-DNA inh: qHTS for Small Molecule Inhibitors of the ERG Ets/DNA interaction; Transcriptional regulator ERG (Homo sapiens), P11308; fluorescence polarization, His-ERG Ets domain / labelled DNA; Potency, µM (highest dose often 76.9 µM), without a hit: at the highest dose FP activity, negative = inhibition, actives largely listed as inhibitors; actives 0.028% (n = 370,000); active = well fitted inhibition curve with a large enough effect in the polarisation, with a control signal flat; inconclusive = small, poorly fitted or top-dose-only effect, or effect the other way, or a change in a side signal; inactive = no such curve, though single readings can be large or run the other way; the % refers to the polarisation;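 also: polarization taken with two DNA probes labelled with fluorescein and Texas red; potency is read from the fitted curve at half-maximal effect; % of control where 0% means no effect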
# Target sequence (P11308 whole entry, looked up, the tested form may be a part): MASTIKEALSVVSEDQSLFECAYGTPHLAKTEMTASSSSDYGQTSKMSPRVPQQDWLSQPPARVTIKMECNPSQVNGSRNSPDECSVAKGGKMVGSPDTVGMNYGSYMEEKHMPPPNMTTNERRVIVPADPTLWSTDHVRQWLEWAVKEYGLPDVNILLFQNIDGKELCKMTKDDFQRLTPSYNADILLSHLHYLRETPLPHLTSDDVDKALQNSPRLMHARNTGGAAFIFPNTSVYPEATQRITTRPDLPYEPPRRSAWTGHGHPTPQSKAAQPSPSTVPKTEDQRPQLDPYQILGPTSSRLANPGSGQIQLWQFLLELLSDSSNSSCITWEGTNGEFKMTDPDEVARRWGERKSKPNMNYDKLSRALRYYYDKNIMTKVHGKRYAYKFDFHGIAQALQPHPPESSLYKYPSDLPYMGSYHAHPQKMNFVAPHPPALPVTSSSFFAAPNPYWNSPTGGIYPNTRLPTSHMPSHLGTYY
#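 His-tagged ERG Ets domain (1 uM in the protein solution; 300mM KCl, 50mM Tris-HCl, 1mM EDTA, 1mM DTT, pH 7.5) received compound, then a probe mix of 5 nM fluorescein-DNA and 100nM Texas-615-DNA. Fluorescence polarization was read for both dyes.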
# D1 potentiator: Potentiators of Human D1 Dopamine Receptor: qHTS; D(1A) dopamine receptor (Homo sapiens), P21728; HEK293 TREx D1 cells, calcium flux, dopamine EC20 potentiation; potentiation, % at 10 µM; actives 0.036% (n = 360,000); in the data active = potentiation above about 30%; also: 0% is about no effect
# D1 agonist: Allosteric Agonists of the Human D1 Dopamine Receptor: qHTS | activation, % at 2 µM | actives 1% (n = 360,000) | AID 504660, 2011 | D(1A) dopamine receptor (Homo sapiens), P21728 | HEK293 T-REx D1 cells, calcium flux, agonist mode; in the data active = activation above about 30%; also: 0% is about no effect
#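 Tetracycline-induced HEK293 TREx D1 cells, force-coupled to calcium signalling, were dye-loaded with a no-wash calcium kit. Compound was pin-added after a 10 s baseline. Fluorescence was read kinetically at 1 cycle/s for 180 s, with calcium rises flagged as agonism.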
# D3 ag: qHTS of D3 Dopamine Receptor Agonist: qHTS | actives 0.58% (n = 410,000) | D3R DiscoveRx beta-arrestin cells, luminescence, 90 min | max activation, % | D(3) dopamine receptor (Homo sapiens), P35462; in the data active = max activation above about 30%; also: 0% is about no effect
#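 Agonist-mode cell screen: cells plated at 1500/well and incubated overnight at 37 °C, then exposed to library compounds for 90 min at 37 °C. Detection reagent was added for 30–60 min at room temperature, and luminescence was read.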
# D3 antag: qHTS of D3 Dopamine Receptor Antagonist: qHTS; D3R cells, DiscoveRx beta-arrestin luminescence, antagonist mode; stronger effect = lower value; actives 2.5% (n = 360,000); D(3) dopamine receptor (Homo sapiens), P35462; AID 652054, 2013; max response, negative = inhibition, %; in the data active = max response below about -50%; inconclusive = no clear call, values can overlap the other calls; also: % is scaled to controls: 0 for no effect and ±100 for the full control effect
#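 Cells plated overnight at 1500 cells/well, then exposed to library compounds with dopamine controls for 90 minutes at 37 degrees C. DiscoveRx reagent added for 30–60 minutes at room temperature; luminescence read, quantitative HTS format.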
# * marks the source's active call; other numbers are inactive results; ? = inconclusive; nt = no result shown.
SMILES,D1 antagonist,ERG-DNA inh,D1 potentiator,D1 agonist,D3 ag,D3 antag
CCc1cccc(NC(=O)C2CCCN(S(=O)(=O)c3cccs3)C2)c1 (stereo unspecified),1.2,4.6%,5.8,0.1,0.4,-1.8
CCc1ccc(NC(=O)NCC2CCN(Cc3cccc(Cl)c3)CC2)cc1,-36.5*,4.3%,-10.0,36.2*,-3.6,-52.4*
COC(=O)C1=C(C)N(Cc2ccco2)C(=O)N[C@H]1c1ccccc1,-48.7*,nt,1.4,-0.7,nt,nt
COc1ccc(NC(=O)C(C)N(C)Cc2ccc3ccccc3c2)cc1 (stereo unspecified),-4.0,-6.0%,nt,14.3,-9.1,-12.9
Cc1cc(C)c(S(=O)(=O)c2ccc(C(C)(C)C)cc2)c(Cl)n1,-26.7,-6.9%,-6.7,34.0*,-1.5,-2.7
O=C1OC(CO)CN1Cc1ccccc1 (stereo unspecified),-40.3*,-8.5%,3.5,0.1,-2.5,-6.3
CN(C(=O)CSc1nnc(-c2cccnc2)n1-c1ccccc1F)C1CCS(=O)(=O)C1 (stereo unspecified),-4.6,-0.3%,-2.7,2.3,-1.6,-12.6
Cc1cc(NC2CCCCC2)nc(NCc2ccccc2)n1,3.2,-3.9%,-4.0,54.9*,-12.2,-12.2
COc1ccc(NS(=O)(=O)c2ccc(N/N=C(\C)c3ccncc3)c([N+](=O)[O-])c2)cc1,-6.2,3.7%,-4.0,5.8,-12.5,-64.8*
S=c1[nH]nc(CSCc2ccccc2Cl)n1C1CCCCC1,4.3,-5.8%,-5.1,1.6,-4.4,?
CN(C)c1cc(C(F)(F)F)nc(-c2ccccn2)n1,-22.1,-1.3%,-4.9,2.6,-2.0,-13.8
O=C(c1ccco1)N1N=C(C2CCCCC2)CC1(O)C(F)(F)F (stereo unspecified),-38.3*,3.6%,-4.6,1.8,4.2,7.5
O=C(Cn1c(=O)nc(-c2ccccc2)c2cc(Cl)ccc21)NCCc1ccc(Cl)cc1,5.2,2.2%,0.9,0.6,8.4,nt
S=c1[nH]nc(-c2ccc(Cl)cc2)n1/N=C/C=C/c1ccco1,13.8,9.4%,-9.1,1.2,-2.9,-79.8*
Cc1ccc(O)c(NC(=O)c2cccc(S(=O)(=O)N3CCCCC3)c2)c1,16.9,0.1%,-3.0,5.8,-3.6,0.0
COc1cc(C#Cc2c(-c3cncn3C)n(C)c3ccc(-c4cnc(N5CCOCC5)nc4)cc23)cc(OC)c1,nt,16.5%,nt,nt,0.5,93.3
N#Cc1ccccc1NC(=O)CSc1nc(-c2ccccc2)cc(C(F)(F)F)c1C#N,14.9,3.1%,-0.7,132.6*,3.6,nt
CC(C)(C)C(=O)Nc1ccc(N2CCCC2)cc1,3.2,12.5%,-1.6,1.7,1.0,-9.0
O=C(COC(=O)c1n[nH]c(=O)c2ccccc12)c1ccc(Br)cc1,5.6,-4.5%,-3.0,4.3,3.7,3.9
O=C(Nc1ccc2c(c1)OCCO2)C1CCN(C(=O)c2ccc(Br)cc2)CC1,-2.5,-4.4%,4.8,1.6,5.8,7.1
COc1ccc(N2CCN(C(=N)/C(C(C)=O)=C(\C)O)CC2)cc1,-14.8,7.1%,8.6,0.7,-3.8,0.0
Cc1cccc(OCCCCN2CCNCC2)c1,nt,0.5%,nt,nt,-5.3,3.7
C[C@H](CO)N1C[C@H](C)[C@@H](CN(C)C(=O)Nc2ccccc2)Oc2ccc(NC(=O)Nc3ccc4c(c3)OCO4)cc2C1=O,nt,5.0%,nt,nt,-6.3,2.6
COc1ccc(-c2oc(NC(=O)c3ccc(C)cc3)c(C#N)c2-c2ccc(OC)cc2)cc1,12.6,9.9%,-5.9,2.4,-3.6,20.8
O=C(O)CCC(=O)N1CCN(c2nc(-c3ccccc3)c3cc(Br)ccc3n2)CC1,9.7,8.3%,-1.4,0.3,12.5,37.8
SMILES,D1 antagonist,ERG-DNA inh,D1 potentiator,D1 agonist,D3 ag,D3 antag
COc1ccc(C(=O)Nc2ccccc2C(=O)NC(C(=O)NCc2ccco2)C(C)C)cc1 (stereo unspecified),-11.6,-0.7%,-2.0,1.1,8.5,-61.0*
O=C(c1ccccc1)N1CCCCC(Sc2nnnn2-c2ccccc2)C1=O (stereo unspecified),-1.3,nt,1.8,0.6,-10.3,-59.7*
CCCCN(C=O)c1c(CC)nc2c(OCC(=O)N3CCOCC3)cccn12,nt,nt,nt,nt,-6.7,0.0
O=C(O/N=C(/c1ccccc1)c1ccncc1)c1cccc(F)c1,-59.4*,-5.6%,-14.5,2.0,0.7,4.8
Cc1ccc(NC(=S)NC(=O)c2ccc(F)cc2)cc1S(=O)(=O)Nc1cccc(Cl)c1,4.9,-4.8%,-8.5,14.3,-19.1,-59.8*
COc1cc(C(=O)O/N=C2\C=CC(=O)C(C)=C2)cc(OC)c1OC,2.0,7.4%,-4.2,0.7,-5.9,-57.4*
CCNCCNc1ccc(Cl)cc1[N+](=O)[O-],nt,-7.7%,nt,nt,-10.8,-74.7*
CCN(c1ccccc1)S(=O)(=O)c1ccc(C(=O)NCC(=O)Nc2ccc(F)c(F)c2F)cc1,nt,2.8%,nt,nt,-8.9,-96.9*
Cc1csc2c(N3CCN(C(=O)Nc4ccccc4)CC3)ncnc12,-4.4,-15.8%,-14.1,9.5,12.4,-1.9
Cc1ccc(C(C)C)c(OCC(=O)NNC(=O)Nc2ccccc2)c1,nt,-7.6%,nt,nt,2.9,1.1
O=C(CSc1ccc(-c2ccccn2)nn1)Nc1nccs1,13.9,-27.5%,-1.8,1.2,0.6,-6.3
Cc1cc(C(=O)COC(=O)C2=NNC(=O)CC2)c(C)n1-c1cccc(C(F)(F)F)c1,-16.9,-3.8%,-2.1,9.1,40.5*,19.7
CCCCCOC(=O)C1=C(C)NC(=O)NC1c1ccc([N+](=O)[O-])cc1 (stereo unspecified),-3.5,9.9%,-4.0,-0.3,2.6,-15.2
Cc1ccc(NC(=O)[C@H](NC(=O)[C@@H]2Cc3ccccc3CN2)c2ccccc2)cc1,-28.7,-3.2%,0.4,1.3,-17.9,-99.7*
O=C(COc1ccc(F)cc1)Nc1ccc(S(=O)(=O)N(Cc2ccccc2)c2ccccc2)cc1,-4.0,6.1%,-0.1,26.7,-18.4,nt
O=C(/C=C/c1ccc(Cl)cc1Cl)NC(=S)Nc1ccc(CN2CCOCC2)cc1,-4.6,-9.2%,-2.5,1.7,-29.5,-82.8*
